PubChem BioAssay AID488913 (National Center for Advancing Translational Sciences (NCATS), 2010)
Results filed as inconclusive are left out. A number with no mark means an inactive call. Calls of active or inactive are those of the source. The call rests on the fitted dose curve; in most records, active means well fitted inhibition curve with a large enough effect; inconclusive means small, poorly fitted or top-dose-only effect, or effect the other way; inactive means no such curve, though single readings can be large or run the other way.

Assay: Confirmation Concentration-Response Assay for lipid storage modulators: for probe SAR
Conditions: Drosophila S3 cells, BODIPY lipid droplet fluorescence, 18-24 h; series mostly up to 46.1 µM; activity change, negative = lipid storage inhibition: at the top concentration
Method in brief: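 Cells (5,000/well) received compound plus 1 µL of 400 µM oleic acid and were incubated 18–24 h at 24 °C. Lipid droplets were stained with BODIPY 493/503 and cells counted with CellTracker Red by laser-scanning cytometry. Percent activity was relative to 20 µM Triacsin C (100% inhibition).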

Structure (SMILES) | Potency | activity change, negative = lipid storage inhibition [%]
CCOc1ccc(CCNC(=O)c2cc3sccc3n2C)cc1OCC | 0.499 µM (active) | 
CC(C)(C)OC(=O)N1CCCCC1C(=O)NC1CCCc2c1cnn2-c1ccc(F)cc1F (stereo unspecified) |  | -14.1
CCOc1ccc(CCNC(=O)c2cc3sccc3n2Cc2cccc(C)c2)cc1OCC | 0.004 µM (active) | 
S=C(Nc1cc(Cl)ccc1Oc1ccccc1)N1CCN(c2ncccn2)CC1 | 12.5 µM (active) | 
CC(=O)NCc1ccc(-c2csc(NC(=O)Cc3cccs3)n2)cc1 |  | 15
O=C(NC1CCCc2c1cnn2-c1ccc(F)cc1F)c1ccncc1 (stereo unspecified) | 9.96 µM (active) | 
